# PME-1 primary – PME-1 inhibitors via competitive probe labeling, primary screen, biochemical, fluorescence polarization, FP-Rh probe, HTS | AID 2130, 2009 | recombinant PME-1 | inhibition, % at 5.9 µM | Protein phosphatase methylesterase 1 (Homo sapiens), Q9Y570 | 320,000 compounds, 0.53% hits;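 active means inhibition above the campaign mean of all compounds plus 3 SD, cut at about 26% in these data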;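 further: competitive labeling of PME-1 active site by serine hydrolase directed probe; 0% = PME-1 with DMSO and 100% = wells lacking PME-1 enzyme; inhibitors block probe labeling so polarization falls and inhibition rises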
# Fam108B inh – mouse Fam108B serine hydrolase inhibitors, primary screen, counter-screen for RBBP9 inhibitor project, biochemical, fluorescence polarization | recombinant Fam108B, FP-Rh probe fluorescence polarization | inhibition, % at 9.51 µM | 300,000 compounds, 0.33% hits | AID 1947, 2009;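 active means inhibition above the screen mean inhibition plus 3 SD, computed separately per campaign, cut at about 18% in these data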;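 further: inhibitors lower polarization as less probe binds the enzyme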
# GSTO1 inh – inhibitors of recombinant GSTO1, primary screen, counter-screen for RBBP9 inhibitor project, biochemical, fluorescence polarization; inhibition, % at 5.96 µM; Glutathione S-transferase omega-1 (Homo sapiens), P78417; AID 1974, 2009; activity-based probe fluorescence polarization; 300,000 compounds, 1.1% hits;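 active means inhibition above the campaign mean inhibition plus 3 SD, cut at about 35% in these data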;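 further: 0% = GSTO1-1 with DMSO and 100% = wells lacking GSTO1-1 enzyme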
# LYPLA1 inh – LYPLA1 inhibitors, primary screen, counter-screen for PME1 inhibitor project, biochemical, fluorescence polarization, FP-Rh probe ABPP; Acyl-protein thioesterase 1 (Homo sapiens), O75608; recombinant LYPLA1; inhibition, % at 5.9 µM; 320,000 compounds, 0.16% hits;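 active means inhibition above the mean of all tested compounds plus 3 SD, set per campaign, cut at about 14% in these data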;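 further: inhibitors block serine hydrolase probe labeling of LYPLA1 so polarization falls; 0% = enzyme with DMSO and 100% = wells lacking LYPLA1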
# LYPLA2 counter – LYPLA2 inhibitors, primary screen, counter-screen for PME1 inhibitor project, biochemical, fluorescence polarization, FP-Rh probe ABPP. inhibition, % at 5.9 µM. Acyl-protein thioesterase 2 (Homo sapiens), O95372. recombinant LYPLA2. 320,000 compounds, 0.38% hits. AID 2177, 2009;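 active means inhibition above the screen-wide mean plus 3 SD, limit set per campaign, cut at about 26% in these data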;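 further: 0% = LYPLA2 with DMSO and 100% = wells lacking LYPLA2 enzyme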
# PAD4 FP inh – human PAD4 inhibitors, primary screen, biochemical, fluorescence polarization, 1536-well format | AID 485272, 2010 | Protein-arginine deiminase type-4 (Homo sapiens), Q9UM07 | inhibition, % at 6.36 µM | recombinant PAD4, RCA probe fluorescence polarization | 330,000 compounds, 0.41% hits;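 active means percent inhibition above a cutoff equal to the mean of all tested compounds plus 3 SD, cut at about 15% in these data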;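 further: 0% = PAD4 with RCA probe and DMSO and 100% = probe without PAD4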
# Target sequence (Q9UM07 whole entry, looked up): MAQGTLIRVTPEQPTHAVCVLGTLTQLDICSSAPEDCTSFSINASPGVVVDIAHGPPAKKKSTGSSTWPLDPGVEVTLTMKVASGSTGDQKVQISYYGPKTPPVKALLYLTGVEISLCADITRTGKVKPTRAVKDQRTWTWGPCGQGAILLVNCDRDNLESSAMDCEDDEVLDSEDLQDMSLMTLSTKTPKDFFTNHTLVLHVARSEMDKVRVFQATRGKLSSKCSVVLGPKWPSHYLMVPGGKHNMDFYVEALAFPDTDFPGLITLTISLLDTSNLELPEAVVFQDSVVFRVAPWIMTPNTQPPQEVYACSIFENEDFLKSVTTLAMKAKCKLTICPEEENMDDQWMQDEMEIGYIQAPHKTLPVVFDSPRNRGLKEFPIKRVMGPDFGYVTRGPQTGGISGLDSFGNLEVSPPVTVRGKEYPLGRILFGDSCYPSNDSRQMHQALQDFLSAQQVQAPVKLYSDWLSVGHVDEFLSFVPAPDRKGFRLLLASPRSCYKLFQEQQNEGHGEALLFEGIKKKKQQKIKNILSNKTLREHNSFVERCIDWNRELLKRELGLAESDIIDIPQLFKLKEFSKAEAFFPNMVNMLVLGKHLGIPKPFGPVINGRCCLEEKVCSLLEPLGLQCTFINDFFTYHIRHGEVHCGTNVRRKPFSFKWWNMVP
# Fam108b confirm – mouse Fam108b serine hydrolase inhibitors, confirmation, counter-screen for RBBP9 inhibitor project, biochemical, fluorescence polarization, triplicate. 930 compounds, 44% hits. inhibition, % at 9.51 µM. AID 1978, 2009. recombinant Fam108b, FP-Rh probe fluorescence polarization. shares compounds with Fam108B inh;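 active means inhibition above a limit from the primary screen, the mean over all compounds plus 3 SD, cut at about 19% in these data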;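 further: 0% = median of active Fam108b wells and 100% = catalytically dead S170A mutant; inhibitors free the probe so polarization falls as inhibition rises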
# Fam108b ABPP HTS – inhibition of mouse Fam108b by HTS hits, late-stage follow-up, biochemical, gel-based ABPP, soluble recombinant form; shares compounds with Fam108B inh; fluorophosphonate probe; inhibition, % at 20 µM; 260 compounds, 44% hits; in the data active means inhibition above about 40%
# * marks the source's active call; other numbers are inactive results; . = not tested or not shown. In the library only some 1.8% were active in any assay of this set; here they are far more common.
SMILES,PME-1 primary,Fam108B inh,GSTO1 inh,LYPLA1 inh,LYPLA2 counter,PAD4 FP inh,Fam108b confirm,others
O=[N+]([O-])c1ccc(NN=Cc2c[nH]c3ccccc23)c(S(=O)(=O)Nc2ccc(Cl)cc2)c1,.,.,.,.,.,.,.,Fam108b ABPP HTS=90*
COc1ccc(O)c(-c2cc(-c3cccc(Br)c3)n[nH]2)c1,42*,18*,-15,1,-1,-7,-3,
Cc1cc(C)cc(Nc2nc(-c3ccc(S(=O)(=O)N4CCCC4)cc3)cs2)c1,16,24*,-8,-14,-6,-3,0,
CC(CNC(=O)CN1C(=O)NC2(CCCCC2)C1=O)c1ccccc1 (centres undefined),-1,.,.,3,2,-1,.,
COc1cc2cc(C(=O)NN=Cc3ccccc3Cl)[nH]c2cc1OC,.,.,.,.,.,.,.,Fam108b ABPP HTS=50*
CCCc1nnc(NC(=O)CCC(=O)N2CCC(Cc3ccccc3)CC2)s1,-3,-3,-5,0,1,-1,.,
Cc1ccc(NC(=O)Nc2cccs2)cc1,18,9,-1,3,4,0,.,
COc1ccc(N/C=C2/CCCCC2=O)cc1,1,4,5,-1,3,-6,.,
CCOc1ccc2[nH]c(C(=O)N/N=C/c3ccccc3OC)cc2c1,-1,21*,-23,-3,-11,-1,-14,
COc1cc(/C=N/n2c(-c3ccc4c(c3)NC(=O)CO4)csc2=Nc2cccc(C)c2)ccc1O,9,21*,-1,-1,15,4,8,
O=[N+]([O-])c1cc(N=Nc2ccc3ccccc3c2)ccc1O,10,22*,6,6,15,-5,13,
N#Cc1c(NC(=O)CSc2nc(N)cc(=O)[nH]2)sc2c1CCCCCC2,2,0,5,6,20,2,.,
Cc1ccc(NC(=O)Cn2cnc3c(cnn3C(C)(C)C)c2=O)cc1,-2,0,6,0,3,1,.,
CC(C)Nc1nnc(SCC(=O)Nc2ccc3c(c2)C(=O)c2ccccc2C3=O)s1,57*,30*,3,-7,22,-6,12,
Cc1nn(-c2ccccc2)c2c1C(c1cccs1)C(C#N)=C(N)O2 (centres undefined),2,0,16,-4,-2,6,.,
COc1ccc(NS(=O)(=O)c2ccc3oc(Nc4ccc5c(c4)OCCO5)nc3c2)cc1,32*,30*,-32,-21,-14,-6,-1,
O=C(Nc1cccc(C(F)(F)F)c1)Nc1ccc(N2CCCC2)c(S(=O)(=O)Nc2ccccc2Cl)c1,20,35*,-26,-13,5,0,32*,Fam108b ABPP HTS=95*
O=C(Nc1cccc(-c2csc(Nc3ccc(Cl)cc3)n2)c1)c1cccc(C(F)(F)F)c1,4,27*,-8,-22,-14,0,-14,
O=C(Nc1ccc(S(=O)(=O)Nc2nccs2)cc1)c1ccc(=O)[nH]c1,-19,18*,-150,-4,0,3,10,
CCC(=O)NC(=S)Nc1ccc(NC(=O)c2ccc([N+](=O)[O-])cc2Cl)cc1,6,34*,-19,-1,10,-2,5,
COc1ccc(Nc2nnc(SC(C(=O)Nc3ccc(OC)c(Cl)c3)c3ccccc3)s2)cc1 (centres undefined),52*,38*,-19,-4,2,-5,25*,
CCOc1ccccc1Nc1nc(-c2sc(NC(=O)c3ccc([N+](=O)[O-])cc3)nc2C)cs1,19,22*,-2,-21,-16,-6,24*,
Cc1ccc(/C=C\c2nccc3c2[nH]c2ccccc23)cc1,-45,24*,-36,-14,-32,-5,10,
NC(=O)c1nc[nH]c1C(=O)Nc1cccc(NC(=O)c2cccc(C(F)(F)F)c2)c1,.,.,.,.,.,1,.,
CC(C)CN(Cc1cc(=O)oc2cc(-c3ccccc3)c(O)cc12)CC(C)C,-2,42*,-32,-25,-33,2,19*,
SMILES,PME-1 primary,Fam108B inh,GSTO1 inh,LYPLA1 inh,LYPLA2 counter,PAD4 FP inh,Fam108b confirm,others
O=C(c1ccc(Cl)cc1)C1CCN(CC(=O)N2CCCCC2)CC1,0,2,3,0,-4,1,.,
COC(=O)c1ccc(C2C(C(=O)c3ccco3)=C(O)C(=O)N2CC2CCCO2)cc1 (centres undefined),1,-5,2,3,5,-2,.,
Nc1ccc(O)c([N+](=O)[O-])c1,-6,.,.,3,3,-8,.,
O=C(Nc1ccc(-c2nc3ccccc3o2)cc1)c1ccc(N2CCOCC2)c([N+](=O)[O-])c1,-3,20*,2,-8,-8,-1,1,
O=S1(=O)CCOCCN1Cc1ccc(Cl)cc1Cl,-6,-1,5,3,1,0,.,
COc1ccccc1NC(=O)COC(=O)c1ccc([N+](=O)[O-])s1,-1,5,34,4,8,-4,.,
O=C(CSc1nnc(NC2CCCCC2)s1)Nc1ccc2c(c1)C(=O)c1ccccc1C2=O,9,42*,10,-6,1,3,3,
Oc1cccc2cc3cccc(O)c3c(O)c12,20,25*,26,-22,-8,-11,4,Fam108b ABPP HTS=55*
CCN(CC(=O)Nc1cccc(OC)c1)C(=O)c1cnc(Cl)c(Cl)c1,5,0,3,-2,-4,2,.,
COc1ccc2nc(NNC(=O)c3cc(=O)c4ccccc4o3)sc2c1,7,1,23,-4,-2,-1,.,
COc1ccc(C(=O)OCC(O)COC(=O)c2ccc(OC)cc2)cc1,-3,1,0,-2,2,2,.,
Oc1oc(-c2ccccc2Br)nc1C=Nc1ccccn1,.,.,.,.,.,.,.,Fam108b ABPP HTS=90*
COc1ccccc1C(=O)NC(=O)COC(=O)c1cccc(OC(F)F)c1,-1,0,-1,-1,-1,-2,.,
COc1ccc(OC)c(-c2csc(NC(=O)CSc3ccc([N+](=O)[O-])cc3)n2)c1,10,21*,-13,-35,-29,3,14,
COc1ccc(Br)cc1CNc1ccc2[nH]c(=O)[nH]c2c1,5,0,-10,4,-4,-8,.,

# High-throughput results as filed in PubChem.
